Test results: paper PMC4336329 (PLoS ONE, 2015)
Screen size: about 310,000 compounds; about 14,000 (4.5%) showed an effect of 50% or more. The effect is printed as a negative number. The entries come from a sample that favours strong results as a whole.

target: human ether-à-go-go-related gene (hERG) potassium channel (human, UniProt Q12809); assay: primary screen, population patch clamp on CHO cells stably expressing hERG; higher = less effect of the substance
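Further: peak tail current of the secondary pulse compared with the same well before compound.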

Chain of human ether-à-go-go-related gene (hERG) potassium channel (Q12809 whole entry, looked up): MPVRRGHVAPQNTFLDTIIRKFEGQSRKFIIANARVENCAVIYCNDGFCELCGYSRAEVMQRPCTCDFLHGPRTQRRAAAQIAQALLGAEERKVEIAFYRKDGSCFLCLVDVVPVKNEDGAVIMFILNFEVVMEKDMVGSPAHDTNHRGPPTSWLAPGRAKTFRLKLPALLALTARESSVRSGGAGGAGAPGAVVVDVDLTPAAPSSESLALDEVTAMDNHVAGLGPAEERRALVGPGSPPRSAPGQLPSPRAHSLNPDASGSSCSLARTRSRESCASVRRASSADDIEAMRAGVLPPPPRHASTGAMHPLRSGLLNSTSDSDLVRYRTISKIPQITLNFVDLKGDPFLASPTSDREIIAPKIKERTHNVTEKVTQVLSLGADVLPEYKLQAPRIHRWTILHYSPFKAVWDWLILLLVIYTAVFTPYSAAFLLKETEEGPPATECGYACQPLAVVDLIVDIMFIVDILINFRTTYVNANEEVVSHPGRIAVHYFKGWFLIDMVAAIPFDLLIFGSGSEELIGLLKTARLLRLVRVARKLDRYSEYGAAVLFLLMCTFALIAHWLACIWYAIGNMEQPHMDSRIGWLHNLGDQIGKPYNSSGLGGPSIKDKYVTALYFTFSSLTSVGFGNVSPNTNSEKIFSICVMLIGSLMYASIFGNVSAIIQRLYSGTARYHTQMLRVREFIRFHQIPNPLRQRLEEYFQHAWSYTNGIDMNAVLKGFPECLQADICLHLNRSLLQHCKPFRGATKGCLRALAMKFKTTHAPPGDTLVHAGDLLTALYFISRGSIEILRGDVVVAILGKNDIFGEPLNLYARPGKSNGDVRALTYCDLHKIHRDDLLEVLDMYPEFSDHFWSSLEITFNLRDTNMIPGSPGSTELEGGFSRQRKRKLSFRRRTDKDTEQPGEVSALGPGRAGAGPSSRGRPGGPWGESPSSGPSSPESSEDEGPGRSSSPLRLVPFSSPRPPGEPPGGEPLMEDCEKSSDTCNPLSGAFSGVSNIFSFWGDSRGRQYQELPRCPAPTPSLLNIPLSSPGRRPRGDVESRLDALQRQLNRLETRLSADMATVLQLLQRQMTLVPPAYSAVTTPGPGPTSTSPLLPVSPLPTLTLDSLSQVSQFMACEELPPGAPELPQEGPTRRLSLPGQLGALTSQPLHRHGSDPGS

SMILES	hERG current change (%, negative = inhibition) at 10uM [%]
c1ccc(CCCN2CCN(c3ccccn3)CC2)cc1	-51.7
NNC(=O)COc1ncn(-c2ccccc2)n1	18
Cc1ccc(C(C)C)cc1OCCOCCN1CCCC1	-38.9
Cc1cccc(Cn2c(CN3CCN(Cc4ccccc4)CC3)nc3c2c(=O)[nH]c(=O)n3C)c1	-64.9
COc1ccc(CCC(=O)NCCS(=O)(=O)N2CCN(c3ccccc3OC)CC2)cc1	-8.87
COC(=O)C1=C(N)Oc2cc(C)n(CC3CCCO3)c(=O)c2C1c1ccc(Cl)cc1 (stereo not drawn)	-8.41
COCCC(=O)N1CCC(n2nccc2NC(=O)CCc2ccccc2)CC1	14.2
COc1ccccc1CN1CCN(C(c2ccccc2)c2ccccc2)CC1.O=C(O)C(=O)O	-55.1
Cc1c(C(=O)N/N=C/c2ccoc2)cccc1[N+](=O)[O-]	9.67
CCCc1ccc(OCC(O)CN2CCN(CCO)CC2)cc1.Cl (stereo not drawn)	-13.7
CN(C)S(=O)(=O)N1CCN(c2ccnc3cc(Cl)ccc23)CC1	-76.2
Cc1ccc(/C=N/Nc2ncnc3nc[nH]c23)cc1	-18.6
Cc1nnc2ccc(-c3cccc(NC(=O)Cc4cccs4)c3)nn12	-25.9
O=C(Nc1ccccc1)/C(=C/c1cccnc1)NC(=O)c1ccco1	-4.49
COc1ccc(OCC(=O)N2c3ccc(C)cc3C3CN(C)CCC32)cc1 (stereo not drawn)	-5.12
O=C(CSCc1ccc(Cl)cc1)Nc1nccs1	6.08
CN(C)CC(O)CN(c1ccccc1)c1ccccc1 (stereo not drawn)	-54
O=C1c2ccccc2C(=O)N1CCCCN(C(=O)c1cc([N+](=O)[O-])cc([N+](=O)[O-])c1)c1ccc(Cl)cc1	5.87
O=C(NCc1ccccc1)c1ccc(Oc2ccc(C(=O)NCc3ccccc3)cc2)cc1	-3.44
COc1ccc(OC)c(C(=O)N2CCC(CCC(=O)NC3CC3)CC2)c1	13.1
O=C(NC1CCCC1)c1cc2nc(-c3ccccc3)cc(-c3ccccc3)n2n1	-23.3
CN(C)CCCN(C(=O)c1ccc(S(=O)(=O)N(C)C)cc1)c1nc2cc3c(cc2s1)OCO3.Cl	15.5
Cc1cnc(NC(=O)CSc2c(Cl)cccc2Cl)s1	-6.06

SMILES	hERG current change (%, negative = inhibition) at 10uM [%]
O=C(c1cccc(F)c1)N1CCc2ccccc2C1	-7.14
CCc1ccc(N/C(N)=N/c2nc(CSc3ccccn3)cc(=O)[nH]2)cc1	3.29
Cc1ccc(C(=O)C(C)OC(=O)CCN=C2NS(=O)(=O)c3ccccc32)cc1 (stereo not drawn)	6.4
COc1ccc(N2CCN(CCCNC(=O)C(=O)c3c(C)n(C)c4ccccc34)CC2)cc1	-64.1
COc1ccc(-c2cc(C(=O)NC3CCCC3)c3ccccc3n2)cc1	-21.6
Cl.Fc1ccc(Nc2nc(N3CCOCC3)nc(N3CCOCC3)n2)cc1	4.26
CNC(=O)COc1ccc(S(=O)(=O)Nc2ccccc2)cc1	14.4
O=C(CSc1nnc(-c2ccccc2Br)o1)Nc1nncs1	-57.9
CN(C)CCNc1ncnc2sc(-c3ccccc3)cc12	-21.1
COc1ccc(CNC(=S)NCc2ccc(F)cc2)cc1	-23.5
COc1ccc(C(=O)C2CCCN(Cc3cccn3-c3ccccn3)C2)cc1F (stereo not drawn)	-78.5
COc1ccc(C)cc1NC(=O)CN1CCN(C/C=C/c2ccccc2)CC1	-78.3
COC(=O)C1=C(c2ccc(C(C)=O)cc2)C[C@@H]2CC[C@H]1N2C(=O)N1CCCCC1	-16.9
O=C(NCCc1cccnc1)C1CCC(=O)N(Cc2cccc(C(F)(F)F)c2)C1 (stereo not drawn)	-8.64
N#C/C(=C\c1ccc(F)cc1)C(=O)Nc1ccccn1	2.68
O=C(O)C(=O)O.c1ccc(CCNC2CCCCCC2)cc1	-4.67
Cc1cc(NC(=O)CCN2CCCCC2)ccc1Br	-72.8
Cc1cccc(NC(=O)c2cccc(N3C(=O)C4C5CCC(C5)C4C3=O)c2)c1C (stereo not drawn)	-7.75
CCCCN(CC)C(=S)Nc1ccc2nc3n(c(=O)c2c1)CCCCC3	-59
COc1cccc(CC2(CO)CCCN(Cc3sc(N4CCCC4)nc3Cl)C2)c1 (stereo not drawn)	-27.2
COc1ccc(NC(=O)/C(N=Nc2cc(S(=O)(=O)Nc3ccc(OC)cc3)ccc2OC)=C(\C)O)cc1	24.2
COc1cccc(/C=C/C(=O)Nc2ccc3[nH]c(=O)[nH]c3c2)c1	7.9
CC(=O)N1CCN(C(=O)CSc2cc(C)c(Br)cc2C)CC1	3.18

SMILES	hERG current change (%, negative = inhibition) at 10uM [%]
O=C(CN1CCN(CCC(=O)Nc2ccccc2F)CC1)Nc1ccc(Cl)cc1	-76.8
COc1cccc(-c2c(C(=O)N/N=C/c3ccoc3)nnn2-c2nonc2N)c1	-9.92
COc1ccc2sc(N(CCCN(C)C)C(=O)c3ccc(C(=O)c4ccccc4)cc3)nc2c1.Cl	-77.3
COc1ccc(OCCOCCOc2ccc(C)cc2[N+](=O)[O-])cc1	-22.4
O=C(Nc1ccccn1)c1ccc2c(c1)S(=O)(=O)c1ccccc1C2=O	6.46
CCC1CCCCN1CCCNC(=O)C1CCCN(c2nn3c(=O)cc(C)nc3s2)C1 (stereo not drawn)	12.2
CCc1nnc(NC(=O)CN2C(=O)c3ccccc3S2(=O)=O)s1	10.7
COc1ccc(N(CC(=O)N2CCN(Cc3ccc4c(c3)OCO4)CC2)S(=O)(=O)c2ccc(F)cc2)cc1	-84.6
COC(=O)c1ccc(N2CCN(CCNC(=O)Nc3ccc(OC)cc3)CC2)cc1	-0.192
O=C(c1ccc(-n2cnnn2)cc1)N1CCCCC1	-24.1
COc1cc(/C=C/C(=O)O)cc(S(=O)(=O)Nc2ccccc2Cl)c1OC	18.8
CCn1cc(C(=O)N2CCN(C3CCCCC3)CC2)c2cc(OC)c(OC)cc2c1=O	-20.6
Cc1ccc(NC(=O)c2cccc(N3C(=O)CCC3=O)c2)nc1	3.86
Cc1c(C(=O)NCc2ccccn2)sc2nc(-c3ccccc3)cn12	-18.6
COc1cccc(CNC(=O)CCC2CCCN(C(=O)c3ccc(OC)c(F)c3)C2)c1 (stereo not drawn)	-9.79
COc1cccc(/C=C/C(=O)OCC(=O)NCC2CCCCC2)c1OC	8.32
Cc1ccccc1C(=O)O/N=C1\CCS(=O)(=O)c2sccc21	8.17
CS(=O)(=O)Nc1ccc(C(=O)N2CCN(c3ccccc3F)CC2)cc1	-68.1
S=C1NC[C@H](Cc2ccccc2)N1CCCCC1CCCCC1	4.71
O=C(CSCc1c(F)cccc1Cl)Nc1ccccc1C(=O)N1CCOCC1	5.4
CCN(C1CCCCC1)S(=O)(=O)c1ccc(S(=O)(=O)NCc2ccncc2)cc1	-4.63
O=C(Nc1ccnn1C1CCN(Cc2cccc(F)c2F)CC1)C1CCCC1	-23.2
O=C(COc1ccc(-n2cnnn2)cc1)Nc1ccccc1OC(F)F	4.44

SMILES	hERG current change (%, negative = inhibition) at 10uM [%]
CCOC(=O)c1oc2ccccc2c1NC(=O)c1ccccc1OC	16.6
CSCc1ccc(C(=O)N2CCCC(Nc3ccc(F)cc3)C2)o1 (stereo not drawn)	-18.7
CC(=O)NC1CC2CCCC(C1)N2C(=O)Nc1ccc(Cl)c(C(F)(F)F)c1 (stereo not drawn)	-3.34
O=C(c1cc(F)ccc1F)C1CCCN(C(=O)c2ccc3nccnc3c2)C1 (stereo not drawn)	-50.2
CCOC(=O)c1cnc2c(cnn2C)c1Oc1ccc(OC)cc1	-43
CCN(CC)S(=O)(=O)c1cc(NC(=O)CCNC(=O)c2ccccc2Cl)ccc1C	-11.5
O=C(NCCc1ccc(Cl)cc1)c1cccs1	-3.58
COCCN(CC1CCCN(C2Cc3ccccc3C2)C1)C(=O)CCC(C)=O (stereo not drawn)	-6.4
COc1ccc(CNC(=O)CN(Cc2ccc(OC)cc2)C(=O)c2csnn2)cc1	-57.5
CCOc1ccc(-c2csc(NC(=O)C3CCCO3)n2)cc1 (stereo not drawn)	4.35
Cc1occc1-c1nnc(SCC(=O)Nc2ccccc2)n1C	9.72
Br.c1ccc(CN2CCC(N=C3NN=C(c4ccc5c(c4)OCCO5)CS3)CC2)cc1	-43.1
CN1CCN(C(=O)/C(=C/c2ccccc2Cl)NC(=O)c2ccccc2)CC1	-10.8
Cc1cc(C(=O)NNC(=O)c2ccccc2[N+](=O)[O-])c(C)o1	11.2
CCN(CC)CCOC(=O)C(Cc1cccc2ccccc12)CC1CCCO1.O=C(O)C(=O)O (stereo not drawn)	-53.8
O=C(NCCN1CCCCC1)Nc1ccccc1	-23.2
CN(C)c1ccc(NC(=O)c2ccc(COc3cccc(Cl)c3)o2)cc1	0.95
COc1ccc(/C=c2\sc3nc(-c4ccccc4OC)nn3c2=O)c(OC)c1	9.67
N#CC(C#N)=C1C=CC=CN1/C(=C\c1ccco1)C(=O)c1ccc(Cl)cc1	-36
O=C(c1ccc(F)cc1)N1CCC(N2CCOCC2)CC1	-5.45
COc1ccc(/C=C(\NC(=O)c2ccc([N+](=O)[O-])cc2)C(=O)NCCCn2ccnc2)cc1	-69.4
